# TDP1 cell CPT = growth inhibition of DT40 Tdp1-/-;hTDP1 cells with camptothecin (screen for TDP1 inhibitors) | chicken DT40 Tdp1-/-;hTDP1 cells + 20 nM CPT, ATP luminescence, 48 h | Potency, µM (doses to about 46.2 µM), for the others: top-dose activity change, negative = growth inhibition, most hits filed as inhibitors | 420,000 tested, 12% active | AID 686979; further: potency means the concentration at half of the fitted maximal effect; nearly all actives have a fitted effect of over 55% in size
#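 Chicken DT40 Tdp1-/- cells complemented with human TDP1, 400 cells/well, exposed to compounds plus 20 nM camptothecin for at least 48 h at 37 C; viability read as ATP content by CellTiter-Glo luminescence.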
# TDP1 cell noCPT = qHTS for Inhibitors of human tyrosyl-DNA phosphodiesterase 1 (TDP1): qHTS in cells in absence of CPT; DT40 Tdp1-/- hTDP1 cells, no CPT, ATP luminescence, 48 h; AID 686978, 2013; 420,000 tested, 15% active; Potency, µM (highest dose often 46.2 µM), without a hit: top-dose activity change, negative = growth inhibition, actives largely listed as inhibitors; further: potency means the concentration at half of the fitted maximal effect; nearly all actives have a fitted effect of over 55% in size
#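 DT40 Tdp1-/-;hTDP1 cells, no CPT (DMSO vehicle only), 400 cells/well; compounds pin-transferred; ≥48 hr, 37 °C; CellTiter-Glo 30 min RT dark, luminescence read.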
# TDP1 inh = blocks human tyrosyl-DNA phosphodiesterase 1; Potency, µM (series often up to 130 µM), without a hit: at the highest dose activity change, negative = inhibition, most hits filed as inhibitors; 350,000 tested, 0.28% active; recombinant TDP1, AlphaScreen DNA substrate cleavage; Q9NUW8; further: potency means the concentration at half of the fitted maximal effect; nearly all actives have a fitted effect of over 40% in size
# Target sequence (Q9NUW8 whole entry, looked up): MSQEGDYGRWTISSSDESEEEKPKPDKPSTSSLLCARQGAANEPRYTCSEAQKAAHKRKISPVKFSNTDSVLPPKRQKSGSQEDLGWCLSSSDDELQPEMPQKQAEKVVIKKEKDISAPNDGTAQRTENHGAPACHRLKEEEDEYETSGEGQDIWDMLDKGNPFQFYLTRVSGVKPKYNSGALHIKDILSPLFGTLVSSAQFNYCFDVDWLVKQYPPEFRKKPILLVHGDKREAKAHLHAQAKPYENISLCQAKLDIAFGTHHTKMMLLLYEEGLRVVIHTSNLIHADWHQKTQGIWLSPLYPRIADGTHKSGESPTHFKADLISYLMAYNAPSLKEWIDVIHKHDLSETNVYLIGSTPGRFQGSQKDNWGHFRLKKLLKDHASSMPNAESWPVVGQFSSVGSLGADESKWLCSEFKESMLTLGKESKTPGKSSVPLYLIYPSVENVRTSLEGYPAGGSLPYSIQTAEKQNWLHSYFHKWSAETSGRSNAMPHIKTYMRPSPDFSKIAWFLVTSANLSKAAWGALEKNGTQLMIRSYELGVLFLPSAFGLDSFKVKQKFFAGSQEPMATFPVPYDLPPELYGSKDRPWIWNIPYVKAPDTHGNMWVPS
#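 Here, a 5' biotin and 3' phosphotyrosine-FITC DNA oligonucleotide reports Tdp1 activity: intact substrate bridges AlphaScreen beads, while cleavage leaves a 3' phosphate and drops signal. All incubations at room temperature.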
# Giardia kill = Giardia lamblia killing; activity change, % at 7.66 µM, hits read low; Giardia lamblia trophozoite viability; 340,000 tested, 0.15% active; in the data active means activity change below about -80%; inconclusive means between about -30% and that limit;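 further: parasites exposed to compound for two days anaerobically before the ATP read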
#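 Giardia lamblia trophozoites (100 cells/well) were incubated with compounds for 48 h at 37 deg C under anaerobic conditions. Viability was read as ATP content by one-step luminescence after 15-30 min at room temperature.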
# ELG1 DNA repair = blocks ELG1-dependent DNA repair in HEK293T cells; HEK293T ELG1-luciferase reporter, luminescence, 16 h; DNA damage induced by 5-fluorouridine; Potency, µM (titrated, usually from 46.1 µM), without a hit: top-dose activity change, negative = inhibition, most hits filed as inhibitors; 330,000 tested, 2.3% active; further: potency means the concentration at half of the fitted maximal effect; nearly all actives have a fitted effect of over 55% in size
#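 Cells (2,000 per well) received 5-fluorouridine plus test compound or DMSO and were incubated 16 hr at 37 °C, 5% CO2. Luciferase activity was read by luminescence 30 min after ONE-Glo addition; signal suppression marked inhibition of damage-induced ELG1 function.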
# IL-1B inflam inh = blocks inflammasome-driven IL-1 beta release; 360,000 tested, 4.7% active; activity change, % at 57.5 µM; THP-1 LPS/ATP IL-1B secretion, AlphaLISA, 16 h; active compounds read low; in the data active means activity change below about -50%; inconclusive means mostly about -30% to -49%
#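 Secreted IL-1B measured by AlphaLISA bead assay after 16 h compound exposure of THP-1 cells; compounds (final up to 57.5 uM) added 1 h before LPS (250 ng/mL) and ATP (1.25 mM) stimulation; lower signal means less secretion.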
# * hit, by the source's call; i = inactive; ? = inconclusive; · = not tested or not shown; [ ] = another dose, or the depositor's remark. Only some compounds are listed: those with a hit (about 19% of all), similar ones and a draw of the others. Unless noted, the call rests on the fitted dose curve; in most records, active means well fitted curve in the direction sought with a large enough effect; inconclusive means small, poorly fitted or top-dose-only effect, or another doubt; inactive means no such curve, though single readings can be large; an effect the other way counts as inactive or inconclusive. On the % scale 0 is the no-effect control and ±100 the full control effect.
SMILES,TDP1 cell CPT,TDP1 cell noCPT,TDP1 inh,Giardia kill,ELG1 DNA repair,IL-1B inflam inh
COC(=O)Nc1nc(-c2ccccc2)c(C(=O)c2ccccc2)s1,0.82µM*,0.651µM*,6.7%,12.9,5.0%,32.7
COc1ccc(OC)c(NC(=O)c2cnc(Nc3ccc(C)c(Cl)c3)c3ccccc23)c1,-24.7%,?,5.9%,·,·,·
O=C(NC(=S)Nc1ccc2c(c1)OCCO2)c1ccccc1F,-24.0%,7.4%,-3.7%,-5.4,?,?
O=[N+]([O-])c1cc(CS(=O)(=O)Oc2ccc(Cl)cc2)c(O)c([N+](=O)[O-])c1,2.5%,-19.7%,·,-16.0,·,12.7
Cc1ccc2nsnc2c1S(=O)(=O)Nc1cccc2cccnc12,·,·,22.1%,·,·,·
COc1cc2c(cc1OC)C1CC(=O)C(CC(C)C)CN1CC2 (centres undefined),-24.6%,-24.0%,2.6%,-6.8,-10.3%,12.5
O=C(Cn1ccc2cc(S(=O)(=O)N3CCCCCC3)ccc21)NCCc1ccc(Cl)cc1,16.4µM*,18.4µM*,8.5%,·,·,·
CC[C@]12c3[nH]c4ccc(Cl)cc4c3CCN1C(=O)[C@@H](CC(=O)NCc1ccco1)C[C@@H]2C(=O)N1CCN(C(=O)c2ccco2)CC1,16.4µM*,20.6µM*,2.1%[56.1 µM],5.9,-13.8%,10.0
CCOc1cc(/C=C2/COc3ccccc3C2=O)ccc1OCC(=O)N(C)C,?,?,3.7%,-8.5,?,-15.7
CCOc1cc(C(=S)N2CCOCC2)ccc1OS(=O)(=O)c1ccc(C)cc1,-11.1%,?,6.2%,13.3,?,-1.1
CCOC(=O)N1CCN(Cc2nc3cc(NC(=O)c4cccs4)ccc3n2CC)CC1,23.1µM*,25.9µM*,1.8%,5.4,-14.5%,?
COC(=O)c1sc(N2C(=O)c3oc4ccccc4c(=O)c3C2c2ccc(O)cc2)nc1C (centres undefined),-19.0%,-1.8%,1.1%,·,·,·
CCOC(=O)C1C(=O)NC(SCC(=O)OC)=C(C#N)C1c1ccccc1OCC (centres undefined),-5.4%,-11.4%,2.0%,12.4,·,13.5
O=C(NCc1ccc2c(c1)OCO2)c1nc(S(=O)(=O)Cc2ccccc2F)ncc1Cl,4.11µM*,2.06µM*,2.7%,?,-12.0%,-99.5*
COc1ccc(C(CNC(=O)COc2ccccc2C)N2CCOCC2)cc1 (centres undefined),20.6µM*,16.4µM*,-12.5%,-14.2,-0.9%,0.1
COc1ccc2[nH]c(C(=O)N/N=C/c3ccc(O)cc3O)cc2c1,4.61µM*,3.66µM*,·,3.8,?,101.7
COc1ccc(-c2c(C)nn3c(NC4CCCC4)cc(C)nc23)cc1OC,?,?,·,2.4,?,-3.7
COc1ccccc1N1CCN(C(=O)c2ccccc2N(C)S(=O)(=O)c2ccc(C)cc2)CC1,?,16.4µM*,5.0%,15.3,-9.9%,4.6
CCCC12CN3CC(C)(CN(C1)C3c1ccc([N+](=O)[O-])o1)C2=O (centres undefined),22.7%,-1.9%,0.0%,-87.1*,-8.3%,1.4
CCN(CCO)Cc1cc(=O)oc2cc3c(cc12)CCC3,-11.7%,-8.1%,2.4%,4.8,0.9%,25.6
O=C(COC(=O)c1cc(S(=O)(=O)N2CCCCC2)ccc1N1CCOCC1)NCCc1ccc(F)cc1,-22.3%,10.3µM*,-2.5%,-1.8,?,-3.9
CCCn1c(-c2cc(OC)c(OC)c(OC)c2)nc2c1c(=O)[nH]c(=O)n2Cc1ccccc1,3.26µM*,-97.5%,3.1%[0.0935 µM],3.2,?,3.5
CN(C)c1ccc(-c2ccnc3c2CC(C)(C(=O)NCc2cccc(Cl)c2)O3)cc1 (centres undefined),23.1µM*,20.6µM*,·,·,·,?
COc1ccccc1CN1C[C@@H]2C[C@@H](c3ccc4nsnc4c3)N3CCC[C@@]23C1=O,?,23.1µM*,·,28.0,-18.0%,-18.9
CCOC(=O)C1CCCN(C2=NC(=O)/C(=C/c3ccc(N(C)C)cc3)S2)C1 (centres undefined),?,?,·,0.6,6.9%,-83.1*
